Assay: P. aeruginosa biofilm formation inhibitors, primary screen, strain PAO1, LB-PBS medium, absorbance 600 nm (AID 1176)
Conditions: P. aeruginosa PAO1 growth/biofilm, A600, 12 h; higher = more signal
Note: test concentration not given here.

z-score, inactive:
CCCC[C@@H]1C[C@H]1[C@@H](NS(=O)(=O)c1cccc2cccnc12)c1ccc(-c2ccccc2)cc1 0.411
CC(C)N1CC=CC23O[C@@H]4C=CCCOC(=O)C4[C@H]2C(=O)N(CCCCCCO)[C@@H]3C1=O (stereo not given in full) 0.109
CC(C)=C1C(=O)C(c2ccccc2)=C2CN3C(=O)N(CCc4ccccc4)C(=O)[C@]3(Cc3ccc(F)cc3)[C@H]21 1.4
CO[C@H]1O[C@H](CO)[C@@H](OC(=O)Nc2ccc(C#N)cc2)[C@H](OC(=O)c2cc3ccccc3[nH]2)[C@H]1OC(=O)c1cc2ccccc2[nH]1 1.63
[N-]=[N+]=NCc1ccccc1[C@@H]1OC(c2ccc(OCCCO)cc2)=N[C@]1(Cc1ccccc1)C(=O)N1CCOCC1 -0.208
CC(C)c1ccc(NN2C(C(O)c3ccc4c(c3)OCO4)C=CC3C(=O)N(c4ccccc4)C(=O)C32)cc1 (stereo not given) 1.08
COCC(=C=CC[C@@H](O)c1ccccc1OCCO)CCO 0.0356
CC(C)OC(=O)C=C1C[C@@H](c2ccc(C#N)cc2)O[C@@H](c2ccc(C#N)cc2)O1 -0.281
CC(C)(C)N1CC=CC23O[C@@H]4C=CCCOC(=O)C4[C@H]2C(=O)N(CCCCCO)[C@@H]3C1=O (stereo not given in full) -0.36

Assay: S. cerevisiae RM11-1a growth modifiers, primary screen, strain RM11-1a, OD600, basal, 24 h (AID 1177);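 note: cultures grown under basal conditions with no added stressor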
Conditions: OD600, 24 h, higher = more signal, called active from +8 up or from −8 down

z-score, inactive:
CN(C)CCCNC(=O)[C@@H]1c2ccccc2C(=O)N(Cc2ccccc2)[C@H]1c1ccc(CO)cc1 0.075
COc1ccc([Si](C)(C)[C@H]2[C@H](CC(=O)N3CCC[C@H]3CO)O[C@@]3(C(=O)N(Cc4cccc(N5C(=O)COc6ccccc65)c4)c4ccccc43)[C@@H]2C)cc1 -1.74
C=CC[C@]1(C(=O)NCc2ccccc2)N=C(c2ccc(OCCCO)cc2)O[C@H]1c1ccccc1 1.15
COC(=O)[C@@]1(Cc2ccc(F)cc2)[C@H]2c3cc(C(=O)N(C)C)n(Cc4ccc(OC)c(OC)c4)c3C[C@H]2CN1C(=O)c1ccccc1 0.348
O=C(CS)NCCCCCNC(=O)[C@H]1C[C@H]2C(=O)N3CCC[C@H]3C(=O)N2[C@H]1c1cccc(OCCO)c1 0.18
Cn1cccc1C(O)C1C=CC2C(=O)NC(=O)C2N1Nc1ccccn1 (stereo not given) -0.0064
O=C1O[C@@H](c2ccccc2)[C@@H](c2ccccc2)N2[C@@H](c3ccc(OCCO)cc3)[C@]3(C(=O)Nc4ccccc43)[C@@H](C(=O)N3CCN(c4ncccn4)CC3)[C@H]12 2.78
COC(=O)c1c(CC[C@@H](CO)NC(=O)N[C@H](Cc2ccccc2)Cn2cc(-c3ccccc3N)nn2)oc(C(C)=O)c1C(=O)OC -0.053
COC(=O)[C@@H]1N=C(c2ccc(OCCCO)cc2)O[C@@H]1c1ccccc1N=[N+]=[N-] -0.82
CCOC(=O)C1=CC[C@H]2C(=O)N(CC)C(=O)[C@@H]12 1.38
C=C(/C(=C/C[C@H](OC(C)=O)c1ccc(OCCO)cc1)c1cnc2ccccc2c1)C(C)C -0.705
N#Cc1ccc(NN2C(C(O)c3cc(C(F)(F)F)cc(C(F)(F)F)c3)C=CC3C(=O)N(c4ccccc4)C(=O)C32)cc1 (stereo not given) -0.0165
COCCOC(=O)N1C(=O)[C@@]2(c3cc(C#CCNC(N)=O)ccc31)[C@H](c1ccccc1OCCO)N1[C@H](c3ccccc3)[C@H](c3ccccc3)OC(=O)[C@H]1[C@@H]2C(=O)N1CCN(c2ncccn2)CC1 0.733
CC(C)[Si]1(C(C)C)O[C@@H](c2ccccc2)c2cc(C3CC3)nc(-c3ccccc3)c21 -0.403
COc1ccc([Si](C)(C)[C@@H]2[C@@H](CC(=O)N3CCC[C@H]3CO)O[C@]3(C(=O)N(Cc4cccc(N5CCC5=O)c4)c4ccccc43)[C@H]2C)cc1 1.03
CN(C)c1ccc(C(O)C2C=CC3C(=O)N(c4ccccc4)C(=O)C3N2Nc2ccccc2F)cc1 (stereo not given) 0.545
CCCCCN1CC=CC23O[C@@H]4C=CCOC(=O)[C@@H]4[C@H]2C(=O)N(CCCCCCO)[C@@H]3C1=O (stereo not given in full) 0.151
CC(C)(C)OC(=O)CC[C@]1(C(N)=O)COC(c2ccc(OCCCO)cc2)=N1 -0.788
CC(C)(C)OC(=O)CC[C@]1(C(=O)NCc2ccccc2)N=C(c2ccc(OCCCO)cc2)O[C@H]1c1ccccc1 0.543
COc1ccc(CCNC(=O)[C@@H]2c3ccccc3C(=O)N(c3ccc(C)cn3)[C@H]2c2ccc(CO)cc2)cc1 -0.195
CC1CC/C=C\[C@H]2OC34C=CCN(Cn5nnc6ccccc65)C(=O)[C@H]3N(CCO)C(=O)[C@@H]4C2C(=O)O1 (stereo not given in full) -0.943
C[N+](C)(C)CCCCCCNC(=O)[C@@H]1C[C@@H]2C(=O)N3CCC[C@H]3C(=O)N2[C@@H]1c1cccc(OCCO)c1 -0.183
CN1C(=O)[C@@]2(CCC(=O)OC(C)(C)C)N=C(c3ccc(OCCCO)cc3)O[C@H]2c2ccccc21 -0.177
COCC1=C2[C@@H](CCc3ccccc3)OB(O)C[C@@H]2n2c(=O)n(-c3ccccc3)c(=O)n2C1 -0.352
CCCCC(=C=CC[C@H](O)c1ccccc1OCCO)C[C@H](O)COCc1ccccc1 -0.0076
COCCOC(=O)N1C(=O)[C@@]2(c3cc(C#CCNC(N)=O)ccc31)[C@H](c1ccc(O)cc1)N1[C@H](c3ccccc3)[C@H](c3ccccc3)OC(=O)[C@H]1[C@@H]2C(=O)N1CCCCCCC1 0.517
CC(C)NC(=O)[C@@H]1c2ccccc2C(=O)N(CC23CC4CC(CC(C4)C2)C3)[C@H]1c1ccc(CO)cc1 -1.52
CCCC[C@@H]1C[C@H]1[C@@H](NS(=O)(=O)c1cccc2cccnc12)c1ccc(-c2ccccc2)cc1 0.269
CC(C)N1CC=CC23O[C@@H]4C=CCCOC(=O)C4[C@H]2C(=O)N(CCCCCCO)[C@@H]3C1=O (stereo not given in full) 0.638
CC(C)=C1C(=O)C(c2ccccc2)=C2CN3C(=O)N(CCc4ccccc4)C(=O)[C@]3(Cc3ccc(F)cc3)[C@H]21 0.223
CO[C@H]1O[C@H](CO)[C@@H](OC(=O)Nc2ccc(C#N)cc2)[C@H](OC(=O)c2cc3ccccc3[nH]2)[C@H]1OC(=O)c1cc2ccccc2[nH]1 -1.67
[N-]=[N+]=NCc1ccccc1[C@@H]1OC(c2ccc(OCCCO)cc2)=N[C@]1(Cc1ccccc1)C(=O)N1CCOCC1 0.165
CC(C)c1ccc(NN2C(C(O)c3ccc4c(c3)OCO4)C=CC3C(=O)N(c4ccccc4)C(=O)C32)cc1 (stereo not given) 0.266
COCC(=C=CC[C@@H](O)c1ccccc1OCCO)CCO 0.0502
CC(C)OC(=O)C=C1C[C@@H](c2ccc(C#N)cc2)O[C@@H](c2ccc(C#N)cc2)O1 0.146
CC(C)(C)N1CC=CC23O[C@@H]4C=CCCOC(=O)C4[C@H]2C(=O)N(CCCCCO)[C@@H]3C1=O (stereo not given in full) 0.449

From PubChem BioAssay
